Assay outcomes from PubChem.
SARS PLP yeast: blocks SARS-CoV papain-like protease in a yeast assay | S. cerevisiae expressing SARS-CoV PLpro, growth rescue | Potency, µM (top dose mostly 32.9 µM), inactives show top-dose activity, positive = growth rescue, hits mostly activators | actives 0.19% (n = 330,000); calls by dose curve; further: potency means the concentration at half of the fitted maximal effect; 0% is about no effect; nearly all actives have a fitted effect of over 55% in size
AmpC detergent: blocks E. coli AmpC beta-lactamase in detergent assay | AID 485294 | AmpC hydrolysis of nitrocefin, absorbance 480 nm, 0.01% Triton | Potency, µM (top dose mostly 114 µM), inactives show at the highest dose activity change, negative = inhibition, actives largely listed as inhibitors | P00811 | actives 0.041% (n = 370,000);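 further: potency means the concentration at half of the fitted maximal effect; 0% = no-compound wells and -100% = no-enzyme wells; nearly all actives have a fitted effect of over 25% in size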
Target sequence (P00811 whole entry, looked up): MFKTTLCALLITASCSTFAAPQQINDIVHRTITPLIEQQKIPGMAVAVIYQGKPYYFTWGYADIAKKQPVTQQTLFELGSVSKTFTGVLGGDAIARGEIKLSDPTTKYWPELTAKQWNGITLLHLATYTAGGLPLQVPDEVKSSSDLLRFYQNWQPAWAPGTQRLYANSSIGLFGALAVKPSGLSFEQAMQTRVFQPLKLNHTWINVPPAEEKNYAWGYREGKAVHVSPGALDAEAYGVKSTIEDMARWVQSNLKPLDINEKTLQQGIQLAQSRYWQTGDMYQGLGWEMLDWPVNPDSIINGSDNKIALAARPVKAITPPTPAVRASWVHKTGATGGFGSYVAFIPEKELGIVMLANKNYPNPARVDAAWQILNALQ
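AmpC (5.3 nM in the dispensed reagent) in 20 mM phosphate pH 7.0 with 0.01% (detergent screen) or 0.0001% Triton X-100 was preincubated with compounds for 15 min at room temperature. Nitrocefin was then added from an 800 uM solution, and hydrolysis was followed at 480 nm.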
Cycloheximide cs: affects cycloheximide protein synthesis inhibition readout, counter-screen | actives 12% (n = 300,000) | cell reporter, cycloheximide protein synthesis inhibition counterscreen | max response, %; in the data active means max response mostly above about 13%, no sharp cut-off; inactive means mostly below about 14%; further: read at 38.3 µM for the half of the compounds with a filed dose; 0% is about no effect
AMA1-RON2 inh: disrupts binding of P. falciparum AMA1 to RON2; AlphaScreen AMA1-biotinylated RON2 peptide binding; Potency, µM (highest dose often 58.2 µM), without a hit: at the highest dose activity change, negative = inhibition, actives largely listed as inhibitors; actives 0.2% (n = 360,000);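 further: potency means the concentration at half of the fitted maximal effect; 0% = vehicle wells and -100% = peptide control; nearly all actives have a fitted effect of over 45% in size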
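AMA1 (3D7) with his tag at 25 nM final met compounds first, then biotinylated RON2 peptide at 25 nM; detection used donor plus acceptor beads, 10 µg/mL apiece, read by AlphaScreen after 30 min at room temperature.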
Shiga inhibitor: blocks Shiga toxin action in Vero cells; Vero cells, Shiga toxin protein synthesis inhibition reporter; inhibition, % at 38.7 µM; actives 9.2% (n = 290,000); AID 2315; in the data active means inhibition mostly above about 28%, no sharp cut-off; inactive means mostly below about 43%; further: 0% is about no effect
AmpC inh no detg: inhibitors of E. coli AmpC beta-lactamase without detergent; P00811; AmpC nitrocefin hydrolysis, absorbance 480 nm, 0.0001% Triton; Potency, µM (titrated, usually from 57.1 µM), inactives show at the highest dose activity change, negative = inhibition, most hits filed as inhibitors; actives 0.52% (n = 330,000);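 further: potency means the concentration at half of the fitted maximal effect; plate controls were no compound for no effect and no enzyme for full effect; nearly all actives have a fitted effect of over 20% in size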
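20 mM phosphate pH 7.0 + 0.01% (detergent screen) or 0.0001% Triton X-100; 5.3 nM AmpC reagent; cpd preinc 15 min RT; nitrocefin (800 uM stock) to start; A480 q20 s × 4 min; Activity was normalised to no-enzyme and no-compound control wells.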
An asterisk follows results filed as active; [ ] = another dose, or the depositor's remark. The entries come from a sample that favours hits as a whole. Unless noted, the call rests on the fitted dose curve; in most records, active means well fitted curve in the direction sought with a large enough effect; inconclusive means small, poorly fitted or top-dose-only effect, or another doubt; inactive means no such curve, though single readings can be large; an effect the other way counts as inactive or inconclusive.

For O=C(C1CCCN(S(=O)(=O)c2cccc3nonc23)C1)N1CCN(c2ccccc2)CC1 (stereo not given) the results were SARS PLP yeast 11.4%, AmpC detergent 2.7%, Cycloheximide cs -1.9, AMA1-RON2 inh -6.2%, Shiga inhibitor -23.6 and AmpC inh no detg 75.6%.
`COC(=O)c1ccsc1NC(=O)C1COc2ccccc2O1` (stereo not given) gave SARS PLP yeast -17.9%, AmpC detergent inconclusive, Cycloheximide cs -6.0, AMA1-RON2 inh 32.1%, Shiga inhibitor -10.4 and AmpC inh no detg -18.1%.
CCCOc1ccccc1C(=O)N1CCCCC1CCN1CCOCC1 (stereo not given) was read as AmpC detergent 19.4%.
`Cc1cccc(N2CCN(C(=O)/C=C/c3cccs3)CC2)c1C` gave SARS PLP yeast -70.4%, AmpC detergent -3.0%, Cycloheximide cs 43.5*, AMA1-RON2 inh 6.9%[11.6 µM], Shiga inhibitor 64.2* and AmpC inh no detg 17.2%.
For COc1ccc(/C=C2\Oc3ccccc3C2=O)cc1 the results were SARS PLP yeast -9.0%, AMA1-RON2 inh -1.1% and AmpC inh no detg 22.3%.
`Cc1ccccc1C(=O)NC(=S)Nc1cccc(NC(=O)C(C)C)c1` gave SARS PLP yeast 0.2%, AmpC detergent -8.6%, Cycloheximide cs 27.4*, AMA1-RON2 inh -0.9%, Shiga inhibitor 41.6 and AmpC inh no detg -17.3%.
For COc1ccccc1-n1ccnc1SCC(=O)NC1CCCC1 the results were SARS PLP yeast -0.1%, AmpC detergent 3.2%, Cycloheximide cs -1.2, AMA1-RON2 inh 14.3%, Shiga inhibitor -5.4 and AmpC inh no detg -6.6%.
Screening O=C(CC1CCCC1)Nc1ccc2c(c1)CCC2 returned SARS PLP yeast 2.1%, AmpC detergent -0.3%, Cycloheximide cs 29.1*, AMA1-RON2 inh 16.3%, Shiga inhibitor 50.8* and AmpC inh no detg -36.1%.
CC(C)S(=O)(=O)c1csc(C(=O)Nc2ccc(F)cc2)c1N was read as SARS PLP yeast -11.7%, AmpC detergent 2.7%, Cycloheximide cs 41.9*, AMA1-RON2 inh -26.2%, Shiga inhibitor 53.5 and AmpC inh no detg -15.6%.
Cc1c(CCOC(=O)C2C3CC4CC(C3)CC2C4)sc[n+]1CC(=O)c1ccc(Br)cc1 (stereo not given) was read as SARS PLP yeast -3.5%, AmpC detergent -1.1%, Cycloheximide cs -3.4, AMA1-RON2 inh -8.3%, Shiga inhibitor -20.0 and AmpC inh no detg 126.9%.
`COC(=O)[C@]1(Cc2ccccc2)N[C@H](CN(C)C(=O)c2ccccc2)[C@@H]2C(=O)N(C)C(=O)[C@@H]21` gave SARS PLP yeast 11.2%, AMA1-RON2 inh 10.7% and AmpC inh no detg 1.8%.
`CCc1sc(NC(=O)CN2CCOCC2)nc1-c1ccccc1` gave SARS PLP yeast -0.1%, AmpC detergent inconclusive, Cycloheximide cs -2.2, AMA1-RON2 inh -1.3%, Shiga inhibitor -4.1 and AmpC inh no detg 81.3%.
CCOC(=O)c1cn(CC)c2ccc(Br)cc2c1=O was read as SARS PLP yeast 11.4%, AmpC detergent -12.0%, Cycloheximide cs 1.2, AMA1-RON2 inh -11.4%, Shiga inhibitor 22.6 and AmpC inh no detg -7.7%.
For COc1ccc2oc(-c3ccco3)cc(=O)c2c1 the results were SARS PLP yeast -5.8%, AmpC detergent -11.3%, Cycloheximide cs 49.8*, AMA1-RON2 inh -2.9%, Shiga inhibitor 68.2* and AmpC inh no detg 24.2%.
Screening Cc1cccc(/C(N)=N/OC(=O)N2CCOCC2)c1 returned SARS PLP yeast -19.1%, AmpC detergent 1.5%, Cycloheximide cs 23.6*, AMA1-RON2 inh 2.3%, Shiga inhibitor 101.0* and AmpC inh no detg -8.9%.
`COc1ccccc1NC(=O)CSc1nnc2ccccn12` gave SARS PLP yeast 6.0%, AmpC detergent -12.2%, AMA1-RON2 inh 14.4% and AmpC inh no detg -6.6%.
`COC(=O)c1cc(CNC(=O)CCCSc2ccccc2)ccc1OC` gave SARS PLP yeast 16.0%, AmpC detergent -0.7%, Cycloheximide cs 22.8*, AMA1-RON2 inh 6.8%, Shiga inhibitor 20.7 and AmpC inh no detg 31.5%.
